Test results reported in PubChem BioAssay (Tox21).
Several values for one entry are separate records, joined by “and”; a condition that tells them apart may be missing. Equal values may be shown once. Results filed as inconclusive are left out. Entries that show only a call come without a potency. More than one record can exist for a structure, and the calls need not agree. Activity calls are given as the source filed them. Unless noted, the call rests on the fitted dose curve; in most records, active means well fitted curve in the direction sought with a large enough effect in the repeat runs; inconclusive means weak or mixed curves; inactive means no such curve, though single readings can be large; an effect the other way counts as inactive or inconclusive.

Tests used:
[1] = qHTS assay to identify small molecule antagonists of the estrogen receptor alpha (ER-alpha) signaling pathway using the BG1 cell line in the presence of 0.1 nM 17-beta-estradiol - cell viability counter screen (AID 1259241); further: nearly all actives have a fitted effect of over 40% in size
In short: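 Following 5 days in phenol red-free medium with charcoal-stripped serum, VM7Luc4E2 cells received test compounds alongside 0.1 nM 17beta-estradiol (final) at 37C for 22 hr. Live cells were then quantified via protease-substrate fluorescence.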

[2] = qHTS assay to identify small molecule antagonists of the androgen receptor (AR) signaling pathway using the MDA cell line in the presence of 0.5 nM R1881 - cell viability counter screen (AID 1259242); further: nearly all actives have a fitted effect of over 45% in size
In short: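 Steps: plate MDA-kb2 cells, rest 5 hr at 37C without CO2; pin in compounds in DMSO; add R1881 to 0.5 nM final; incubate 16 hr; add CellTiter-Fluor, 30 min; read fluorescence.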

[3] = qHTS assay to identify small molecule HDAC inhibitors (AID 1259364); further: potency means the concentration at half of the fitted maximal effect;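 further: wild-type HCT-116 cells with endogenous class I/II HDAC activity; nearly all actives have a fitted effect of over 45% in size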
In short: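 Cells (HCT-116, wild type) are seeded at 1,500 per well, incubated overnight, treated with compound in DMSO for 2 hr, then developed with HDAC-Glo I/II reagent for 30 min at room temperature.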

[4] = qHTS assay to identify small molecule HDAC inhibitors - cell viability counter screen (AID 1259365); further: series mostly up to about 92 µM; nearly all actives have a fitted effect of over 50% in size
In short: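 HCT-116 wild-type, overnight attachment; 2hr drug exposure, 37C; CellTiter-Glo luminescent ATP readout after 30min RT.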

[5] = qHTS assay to identify small molecule agonists of the sonic hedgehog signaling (Shh) pathway - cell viability counter screen (AID 1259366); further: nearly all actives have a fitted effect of over 50% in size
In short: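 Compounds in DMSO were pin-transferred onto 3T3 Gli1-Luc cells that had settled 4hr; plates then stood 24hr at 37C and 5% CO2. One hour before the end, CellTiter-Fluor was added and fluorescence recorded.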

[6] = qHTS assay to identify small molecule antagonists of the sonic hedgehog signaling (Shh) pathway - cell viability counter screen (AID 1259367); further: nearly all actives have a fitted effect of over 55% in size
In short: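 Viability was read by CellTiter-Fluor fluorescence in the same wells, reagent added 23 hr into compound treatment and incubated 1 hr at 37C. The 3T3 Gli1-Luc reporter cells (2,000/well) received conditioned medium after compound and ran 24 hr.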

[7] = qHTS assay to identify small molecule agonists of the sonic hedgehog signaling (Shh) pathway (AID 1259368; calls by dose curve;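 further: NIH/3T3-derived 3T3Gli1-Luc cells carrying a stable Gli1-driven firefly luciferase reporter; series mostly up to about 92 µM; nearly all actives have a fitted effect of over 15% in size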)
In short: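 Cells of a mouse NIH/3T3 clone stably expressing luciferase under the Gli1 transcriptional response element are exposed to test chemicals for 24 hr at 37 C. Pathway activation is detected as a rise in luminescence.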

[8] = qHTS assay to identify small molecule antagonists of the sonic hedgehog signaling (Shh) pathway (AID 1259369; calls by dose curve; further: nearly all actives have a fitted effect of over 45% in size; further: potency means the concentration at half of the fitted maximal effect)
In short: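 Cells are plated and held 4hr at 37 C, compounds (DMSO) are pinned in, conditioned medium is added to stimulate the pathway, and after 24hr luciferase reagent is added for 30min before luminescence is read.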

[9] = molecular target: Estrogen receptor beta (Homo sapiens) (UniProt Q92731); assay: qHTS assay to identify small molecule agonists of the estrogen receptor beta (ER-beta) signaling pathway (AID 1259377; active means well fitted activation curve with a large enough effect in the signal ratio in the repeat runs, not every such curve was filed as active; the % refers to the signal ratio)
Sequence of Estrogen receptor beta (Homo sapiens) (Q92731 whole entry, looked up): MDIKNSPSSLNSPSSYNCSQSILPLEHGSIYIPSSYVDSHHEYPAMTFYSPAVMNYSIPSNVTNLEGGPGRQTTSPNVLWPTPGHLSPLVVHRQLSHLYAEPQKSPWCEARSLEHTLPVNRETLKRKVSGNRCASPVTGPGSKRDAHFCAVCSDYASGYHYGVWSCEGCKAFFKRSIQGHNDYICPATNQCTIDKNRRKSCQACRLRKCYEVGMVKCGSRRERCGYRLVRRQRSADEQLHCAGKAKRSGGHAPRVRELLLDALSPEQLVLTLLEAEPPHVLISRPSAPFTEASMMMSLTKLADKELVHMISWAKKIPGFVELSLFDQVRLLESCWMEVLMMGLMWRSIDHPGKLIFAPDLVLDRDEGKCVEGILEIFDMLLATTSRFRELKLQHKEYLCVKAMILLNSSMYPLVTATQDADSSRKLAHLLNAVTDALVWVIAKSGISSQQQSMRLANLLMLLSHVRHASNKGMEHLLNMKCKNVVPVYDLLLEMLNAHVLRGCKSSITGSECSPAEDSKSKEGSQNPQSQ
In short: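 qHTS in ER-beta-UAS-bla HEK293T cells: 6 hr settling, then 16 hr compound at 37C, then LiveBLAzer substrate 2 h at RT before fluorescence reading.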

[10] = molecular target: Estrogen receptor beta (Homo sapiens) (UniProt Q92731); assay: qHTS assay to identify small molecule antagonists of the estrogen receptor beta (ER-beta) signaling pathway (AID 1259378; active means well fitted inhibition curve with a large enough effect in the signal ratio in the repeat runs, not every such curve was filed as active; the % refers to the signal ratio; further: potency means the concentration at half of the fitted maximal effect)
In short: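 Antagonist mode: compounds added to beta-lactamase reporter HEK293T ER-beta-UAS cells stimulated with E2 (1nM final), 16 hr at 37C. LiveBLAzer B/G FRET substrate, 2 hours room temperature, fluorescence read-out.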

[11] = qHTS assay to identify small molecule agonists of the estrogen receptor beta (ER-beta) signaling pathway - cell viability counter screen (AID 1259380); further: nearly all actives have a fitted effect of over 30% in size; further: potency means the concentration at half of the fitted maximal effect
In short: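 Cytotoxicity is measured in parallel with the reporter screen: after 16 hr compound exposure at 37C and a 2 hr LiveBLAzer step, CellTiter-Glo is added to the same ER-beta-UAS-bla HEK293T wells and luminescence read after 30 min.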

[12] = qHTS assay to identify small molecule antagonists of the estrogen receptor beta (ER-beta) signaling pathway - cell viability counter screen (AID 1259382);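 further: HEK293T cells carrying ER-beta-UAS-bla reporter stimulated with estradiol; series mostly up to about 92 µM; nearly all actives have a fitted effect of over 55% in size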
In short: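 Cytotoxicity counter screen multiplexed with the beta-lactamase antagonist assay: GripTite HEK293T ER-beta-bla cells were treated 16 hr with test chemicals in the presence of 1nM 17-beta-estradiol, and viability was measured by CellTiter-Glo.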

[13] = qHTS assay to identify small molecule agonists or antagonists of the thyroid stimulating hormone receptor (TSHR) signaling pathway - wild type cell line counter screen (AID 1259384; calls by dose curve)
In short: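 Counter screen in untransfected Hek293: compounds (15-point titration, triplicate) plus phosphodiesterase inhibitor Ro20-1724 added after 18 h plating; 30 min RT. Intracellular cAMP via competitive d2/cryptate immunoassay, 1 h incubation.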

[14] = molecular target: Thyrotropin receptor (Homo sapiens) (UniProt P16473); assay: qHTS assay to identify small molecule antagonists of the thyroid stimulating hormone receptor (TSHR) signaling pathway (AID 1259385; calls by dose curve; further: nearly all actives have a fitted effect of over 20% in size)
Sequence of Thyrotropin receptor (Homo sapiens) (P16473 whole entry, looked up): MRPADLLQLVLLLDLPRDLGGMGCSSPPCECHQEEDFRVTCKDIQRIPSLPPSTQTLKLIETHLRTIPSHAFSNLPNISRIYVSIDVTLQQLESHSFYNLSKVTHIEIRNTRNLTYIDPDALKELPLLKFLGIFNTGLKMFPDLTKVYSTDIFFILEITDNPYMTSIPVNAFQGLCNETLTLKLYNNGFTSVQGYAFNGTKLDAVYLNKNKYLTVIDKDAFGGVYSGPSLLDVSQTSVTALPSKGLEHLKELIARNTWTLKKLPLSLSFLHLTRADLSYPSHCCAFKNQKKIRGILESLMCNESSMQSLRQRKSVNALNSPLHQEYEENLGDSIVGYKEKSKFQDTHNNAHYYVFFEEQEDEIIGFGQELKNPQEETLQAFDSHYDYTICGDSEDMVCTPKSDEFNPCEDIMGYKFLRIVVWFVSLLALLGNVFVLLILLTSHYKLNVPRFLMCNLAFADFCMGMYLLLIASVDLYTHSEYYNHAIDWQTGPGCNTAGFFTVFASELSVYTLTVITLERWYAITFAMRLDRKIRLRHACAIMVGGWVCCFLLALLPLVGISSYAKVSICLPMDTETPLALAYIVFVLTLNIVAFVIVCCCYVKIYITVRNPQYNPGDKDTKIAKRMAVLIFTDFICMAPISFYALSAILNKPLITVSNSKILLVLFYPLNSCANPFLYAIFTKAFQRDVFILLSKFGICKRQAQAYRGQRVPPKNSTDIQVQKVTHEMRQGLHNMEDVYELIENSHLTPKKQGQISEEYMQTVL
In short: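 Antagonist mode: compound-treated TSHR-expressing HEK293 cells were stimulated with 1.5 ng/mL TSH (final) in presence of Ro20-1724 for 30 min at RT. HTRF cAMP detection after 1 h; each compound tested at 15 concentrations, triplicate.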

[15] = qHTS assay to identify small molecule agonists of the estrogen receptor alpha (ER-alpha) signaling pathway in the presence of an antagonist - cell viability counter screen (AID 1259386);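 further: cells exposed to compounds for 22 h at 37 °C before the viability read; nearly all actives have a fitted effect of over 30% in size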; further: potency means the concentration at half of the fitted maximal effect
In short: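 Cytotoxicity was measured in parallel with the ERE-luciferase agonist screen, in the same wells. The cells were VM7Luc4E2, which endogenously express ER-alpha, and treatment was with compounds plus 10.0nM ICI-182,780 for 22hr.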

[16] = qHTS assay to identify small molecule agonists of the androgen receptor (AR) signaling pathway in the presence of an antagonist - cell viability counter screen (AID 1259379); further: nearly all actives have a fitted effect of over 25% in size; further: potency means the concentration at half of the fitted maximal effect
In short: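 Cytotoxicity is assessed by CellTiter-Fluor in MDA-kb2 cells carrying an MMTV-driven luciferase reporter. Cells receive 3.0uM nilutamide plus compounds at 15 concentrations and incubate 16 hr at 37C without CO2 before fluorescence reading.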

[17] = molecular target: Estrogen receptor (Homo sapiens) (UniProt P03372); assay: qHTS assay to identify small molecule antagonists of the estrogen receptor alpha (ER-alpha) signaling pathway using the BG1 cell line in the presence of 0.1 nM 17-beta-estradiol (AID 1259244); further: nearly all actives have a fitted effect of over 50% in size
Sequence of Estrogen receptor (Homo sapiens) (P03372 whole entry, looked up): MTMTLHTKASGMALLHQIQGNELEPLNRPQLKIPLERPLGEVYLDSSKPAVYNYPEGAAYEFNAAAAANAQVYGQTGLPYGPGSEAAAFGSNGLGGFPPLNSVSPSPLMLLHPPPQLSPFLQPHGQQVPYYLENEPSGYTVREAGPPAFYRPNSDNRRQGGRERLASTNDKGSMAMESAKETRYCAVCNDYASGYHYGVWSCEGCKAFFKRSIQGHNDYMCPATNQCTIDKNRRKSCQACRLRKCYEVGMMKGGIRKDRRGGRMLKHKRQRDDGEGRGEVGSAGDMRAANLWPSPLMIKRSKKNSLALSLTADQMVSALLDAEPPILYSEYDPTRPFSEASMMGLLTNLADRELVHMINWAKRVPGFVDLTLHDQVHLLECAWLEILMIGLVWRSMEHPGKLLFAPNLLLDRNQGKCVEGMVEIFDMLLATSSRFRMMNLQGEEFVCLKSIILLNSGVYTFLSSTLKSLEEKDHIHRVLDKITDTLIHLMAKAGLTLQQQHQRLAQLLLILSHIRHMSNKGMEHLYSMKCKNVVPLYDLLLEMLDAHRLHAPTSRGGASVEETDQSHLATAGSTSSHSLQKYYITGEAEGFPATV
In short: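 Antagonist mode: compounds in DMSO are pinned onto VM7Luc4E2 reporter cells, 0.1 nM final 17beta-estradiol is added, and after 22 h at 37C luciferase luminescence is measured with ONE-Glo.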

[18] = molecular target: Estrogen receptor (Homo sapiens) (UniProt P03372); assay: qHTS assay to identify small molecule agonists of the estrogen receptor alpha (ER-alpha) signaling pathway in the presence of an antagonist (AID 1259383; calls by dose curve; further: nearly all actives have a fitted effect of over 15% in size; further: potency means the concentration at half of the fitted maximal effect; on activation: top concentration of the series differs between compounds)
In short: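 Agonist-mode confirmation in the presence of the ER antagonist ICI-182,780 at 10.0nM final. Breast-derived VM7Luc4E2 reporter cells were exposed to compounds for 22hr, and ERE-driven luciferase was quantified by luminescence.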

[19] = qHTS assay to identify small molecule phospholipidosis (PLD) inducers (AID 1259344; active means well fitted curve in the direction sought with a large enough effect; an effect the other way counts as inactive or inconclusive)
In short: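 Phospholipid accumulation was scored by imaging: fixed, Hoechst-counterstained HepG2 cells stained with LipidTOX Red after 24 h compound exposure at 37 C. Read-outs were pit count and pit intensity per well or per cell, with amiodarone and DMSO controls.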

SMILES: c1ccc(NNc2ccccc2)cc1
- Potency [1]: inactive
- Potency [2]: inactive
- Potency [3]: 15.4 µM (active)
- outcome [4]: inactive
- Potency [5]: inactive
- Potency [6]: inactive
- Potency [7]: inactive
- Potency [8]: inactive
- Potency [9]: inactive
- Potency [10]: inactive
- Potency [11]: inactive
- Potency [12]: inactive
- outcome [13]: inactive
- outcome [14]: inactive
- Potency [15]: inactive

SMILES: Cc1ccc(OP(=O)(Oc2ccc(C)cc2)Oc2ccc(C)cc2)cc1
- Potency [1]: inactive
- Potency [2]: inactive
- outcome [4]: inactive
- Potency [5]: inactive
- Potency [6]: inactive
- Potency [7]: inactive
- Potency [8]: inactive
- Potency [11]: 68.5 µM (active)
- Potency [12]: inactive
- outcome [14]: inactive
- Potency [15]: inactive

SMILES: Nc1ccc(-c2ccc(N)c(N)c2)cc1N
- Potency [1]: inactive
- Potency [2]: inactive
- Potency [3]: 54.3 µM (active)
- outcome [4]: inactive
- Potency [6]: inactive
- Potency [7]: inactive
- Potency [8]: 13.6 µM (active)
- Potency [9]: inactive
- Potency [10]: 48.4 µM (active)
- Potency [16]: inactive
- Potency [12]: inactive
- outcome [13]: inactive
- Potency [15]: 54.3 µM (active)

SMILES: Cc1ccc2c(c1N)C(=O)c1ccccc1C2=O
- Potency [2]: inactive
- Potency [17]: inactive
- outcome [4]: inactive
- Potency [7]: inactive
- Potency [8]: inactive
- Potency [10]: inactive
- Potency [16]: 27 µM (active)
- Potency [11]: 30.3 µM (active)
- Potency [12]: inactive
- Potency [18]: 6.04 µM (active) and inactive
- outcome [14]: inactive
- Potency [15]: 27 µM (active) and 27.3 µM (active)

SMILES: COc1ccc(C(CN(C)C)C2(O)CCCCC2)cc1 (centres undefined)
- Potency [1]: inactive
- Potency [2]: inactive
- outcome [19]: inactive
- outcome [4]: inactive
- Potency [5]: inactive
- Potency [6]: inactive
- Potency [7]: inactive
- Potency [8]: inactive
- Potency [16]: inactive
- Potency [11]: inactive
- Potency [12]: inactive
- outcome [13]: inactive
- outcome [14]: inactive
- Potency [15]: inactive

SMILES: CC(C)(C)c1ccccc1O
- Potency [1]: inactive
- Potency [2]: inactive
- Potency [3]: inactive
- outcome [4]: inactive
- Potency [5]: inactive
- Potency [6]: inactive
- Potency [7]: inactive
- Potency [8]: inactive
- Potency [9]: inactive
- Potency [10]: inactive
- Potency [16]: inactive
- Potency [11]: inactive
- Potency [12]: inactive
- Potency [15]: inactive

SMILES: C=CCN(CC=C)C(=O)C(Cl)Cl
- Potency [1]: inactive
- Potency [2]: inactive
- Potency [3]: inactive
- outcome [4]: inactive
- Potency [5]: inactive
- Potency [6]: inactive
- Potency [7]: inactive
- Potency [8]: inactive
- Potency [9]: inactive
- Potency [10]: inactive
- Potency [11]: inactive
- Potency [12]: inactive
- outcome [13]: inactive
- outcome [14]: inactive
- Potency [15]: inactive
